# Results reported in the supplement of paper PMC3545927.
# This is one part of the list. The true hit rate is not given.
# Target: furin, P09958
# Experiment: furin cleavage Z-score vs untreated control; higher = more cleavage, active = 3.5 or more, inactive = 1 or less, 8 variable residues between constant flanks
# In short: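 Magnetic beads held 8-mer peptides by the N-terminus, each fused to a cDNA oligonucleotide, and purified furin was added for 7.5, 15 or 30 min. Released DNA was sequenced after PCR adapter tagging. The cleavage Z-score is the log count relative to furin-free reactions, lowess-adjusted and divided by median absolute deviation.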
# 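Also: purified furin at 1:10 enzyme:substrate in 50 mM HEPES pH 7.5.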
# furin, P09958, sequence (P09958 whole entry): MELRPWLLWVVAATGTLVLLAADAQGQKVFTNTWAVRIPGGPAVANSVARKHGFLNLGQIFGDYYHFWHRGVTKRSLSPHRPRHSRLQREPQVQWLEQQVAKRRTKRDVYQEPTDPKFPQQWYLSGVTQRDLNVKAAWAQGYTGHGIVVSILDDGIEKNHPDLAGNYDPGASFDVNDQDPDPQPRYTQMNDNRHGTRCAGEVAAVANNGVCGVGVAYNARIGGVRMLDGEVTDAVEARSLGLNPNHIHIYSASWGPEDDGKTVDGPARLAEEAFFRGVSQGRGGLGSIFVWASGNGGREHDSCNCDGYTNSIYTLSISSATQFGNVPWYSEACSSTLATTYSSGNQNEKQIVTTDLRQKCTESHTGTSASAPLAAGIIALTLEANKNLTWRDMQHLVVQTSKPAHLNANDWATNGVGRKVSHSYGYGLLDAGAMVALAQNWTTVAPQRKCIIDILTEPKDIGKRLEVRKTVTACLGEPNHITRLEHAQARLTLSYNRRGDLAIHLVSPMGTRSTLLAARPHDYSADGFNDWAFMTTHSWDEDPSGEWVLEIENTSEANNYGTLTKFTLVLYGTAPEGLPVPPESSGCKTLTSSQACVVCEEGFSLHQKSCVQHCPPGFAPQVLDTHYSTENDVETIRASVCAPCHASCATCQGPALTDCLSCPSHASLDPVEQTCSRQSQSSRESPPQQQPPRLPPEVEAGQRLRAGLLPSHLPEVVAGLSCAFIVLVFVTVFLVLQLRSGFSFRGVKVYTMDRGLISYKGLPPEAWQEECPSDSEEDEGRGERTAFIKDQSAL
Sequence,furin cleavage Z-score (7.5 min),furin cleavage Z-score (15 min),furin cleavage Z-score (30 min)
CAEKMALYDVAGNASASA [HC1456],0.218 (inactive),-0.51 (inactive),0.171 (inactive)
CARQNRSRSIAGNASASA [FS-2362],-0.846 (inactive),0.141 (inactive),-0.0686 (inactive)
CARRKKILDVAGNASASA [FS-3049],0.884 (inactive),0.207 (inactive),-1.99 (inactive)
CARKWRSWKVAGNASASA [FS-2274],1.07,1.35,0.0619 (inactive)
CAVVCCSMSIAGNASASA [HC2084],-0.331 (inactive),-1.27 (inactive),0.12 (inactive)
CARERRWQDVAGNASASA [FS-1698],-0.457 (inactive),0.122 (inactive),1.79
CARQMRSVDVAGNASASA [FS-3039],2.09,3.9 (active),5.69 (active)
CARVTRSLDVAGNASASA [FS-3127],5.89 (active),8.68 (active),7.6 (active)
CARQMRSASIAGNASASA [FS-2400],0.584 (inactive),2.25,4.94 (active)
CAGGDIYHSVAGNASASA [HC1649],-1.03 (inactive),-0.366 (inactive),-0.802 (inactive)
CASSPCSAHLAGNASASA [HC2497],0.244 (inactive),0.911 (inactive),0.262 (inactive)
CAAVLTSMLTAGNASASA [HC1245],-1.15 (inactive),1.56,0.027 (inactive)
CAVSKRHVRIAGNASASA [FS-2114],-0.647 (inactive),1.47,2.71
CARSNRQLGIAGNASASA [FS-2185],0.465 (inactive),-0.691 (inactive),0.216 (inactive)
CANFHKARRFAGNASASA [FS-1143],-0.34 (inactive),-0.616 (inactive),-0.0235 (inactive)
CAAAAAAAAAAGNASASA [NE2],2.09,0.496 (inactive),2.15
CAVSRRSRGIAGNASASA [FS-2857],1.63,3.08,4.54 (active)
CAAAARARRFAGNASASA [FS-1108],2.41,5.92 (active),6.24 (active)
CAVSRRARRFAGNASASA [FS-1436],10.2 (active),11.6 (active),10.4 (active)
CANWQRARRFAGNASASA [FS-912],3.9 (active),4.91 (active),5.21 (active)
CANWQKLETFAGNASASA [HC1037],0.812 (inactive),-1.06 (inactive),0.807 (inactive)
CATAFVGAGLAGNASASA [HC1074],-0.799 (inactive),-0.776 (inactive),-1.06 (inactive)
CAGVRLHRFAAGNASASA [HC1224],-0.592 (inactive),-0.925 (inactive),-0.313 (inactive)

Sequence,furin cleavage Z-score (7.5 min),furin cleavage Z-score (15 min),furin cleavage Z-score (30 min)
CAQKKVTFDRAGNASASA [HC1395],-0.415 (inactive),-0.119 (inactive),-0.531 (inactive)
CAKYIMTCMSAGNASASA [HC982],-1.5 (inactive),-0.454 (inactive),-2.07 (inactive)
CAGEVQIVSTAGNASASA [HC689],-0.7 (inactive),0.651 (inactive),-0.62 (inactive)
CAYPGHITGHAGNASASA [HC315],0.244 (inactive),-0.868 (inactive),0.3 (inactive)
CAESENKVVIAGNASASA [HC1283],-1.56 (inactive),-1.01 (inactive),-1.31 (inactive)
CACQCRFFRSAGNASASA [FS-1313],0.733 (inactive),-1.88 (inactive),-0.461 (inactive)
CAGKELRKRSAGNASASA [FS-998],6.16 (active),6.24 (active),6.7 (active)
CACCCRRKRSAGNASASA [FS-118],7.96 (active),7.28 (active),6.41 (active)
CAMEVLRKRSAGNASASA [FS-911],-0.513 (inactive),-0.258 (inactive),0.754 (inactive)
CATLERRKRSAGNASASA [FS-1172],11.2 (active),9.64 (active),8.54 (active)
CALPIRRKRSAGNASASA [FS-1028],13 (active),13.8 (active),9.29 (active)
CAKVKANLLSAGNASASA [HC1409],0.199 (inactive),-1.82 (inactive),-0.858 (inactive)
CADYMEECSQAGNASASA [HC1809],0.775 (inactive),0.374 (inactive),-0.614 (inactive)
CAMEQCSQHLAGNASASA [HC1722],2.51,1.08,0.422 (inactive)
CANGTMRIVGAGNASASA [HC1181],0.253 (inactive),1.69,-0.0933 (inactive)
CAEVVTITWVAGNASASA [HC145],-0.85 (inactive),0.512 (inactive),-0.407 (inactive)
CAIFRAAVCTAGNASASA [HC750],-0.737 (inactive),-0.718 (inactive),-0.0235 (inactive)
CACCSMSYSWAGNASASA [HC1370],0.447 (inactive),-0.385 (inactive),0.225 (inactive)
CADRHFRKRSAGNASASA [FS-925],9.05 (active),11.3 (active),9.58 (active)
CASNGRRKRSAGNASASA [FS-1570],11 (active),11.1 (active),9.24 (active)
CATLARRKRSAGNASASA [FS-1423],11.4 (active),11.2 (active),9.32 (active)
CAERRKRKRSAGNASASA [FS-1119],11.5 (active),11.6 (active),9.13 (active)
